# Source: PubChem BioAssay AID652039 (The Scripps Research Institute Molecular Screening Center, 2013)
# Among all 370,000 compounds or so, about 3,300 (0.89%) were called active.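 Rule for the calls: active = activation above the mean of all tested compounds plus 3 SD, computed per campaign excluding outliers beyond control limits (cut at about 13% in these data); inactive = the rest.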 The list comes from a sample in which actives are over-represented; it also holds similar structures and randomly drawn compounds.
# Target: Kallikrein-7 (Homo sapiens) (UniProt P49862)
# Experiment: activation of human kallikrein-7 proenzyme – biochemical, fluorescence intensity, primary screen (AID 652039)
# Details: purified proKLK7, EDANS-DABCYL substrate fluorescence; at 7 µM; hits give high values; 100% is mature enzyme control, 0% vehicle
# Sequence of Kallikrein-7 (Homo sapiens) (P49862 whole entry, looked up): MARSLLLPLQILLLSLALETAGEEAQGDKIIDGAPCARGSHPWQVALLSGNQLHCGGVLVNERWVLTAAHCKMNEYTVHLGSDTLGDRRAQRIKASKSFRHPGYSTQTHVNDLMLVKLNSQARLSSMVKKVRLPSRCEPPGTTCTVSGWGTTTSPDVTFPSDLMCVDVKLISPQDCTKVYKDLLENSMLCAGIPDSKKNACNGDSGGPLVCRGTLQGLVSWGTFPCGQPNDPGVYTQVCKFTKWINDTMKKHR
row,SMILES,activation
1,CC(C)c1ccc(C(=O)OC2CCOC2=O)cc1 (centres undefined),-0.06% (inactive)
2,CC[C@@H](CCC(=O)N(c1ccccc1)c1ccccc1)C1CC1,0.23% (inactive)
3,COc1cc2c(cc1OC)CC1(CCCCC1)N=C2,165% (active)
4,CCCc1cc(=O)oc2c(C)c(O)c(CN3CCCCC3)cc12,58.8% (active)
5,CCOC(=O)c1c(NC(=O)NC(C)(C)C)sc2c1CCN(C)C2,0.12% (inactive)
6,CN(CC(=O)NCCc1ccccn1)S(=O)(=O)c1ccc(Cl)cc1,0.31% (inactive)
7,Cc1ccccc1NC(=O)Cn1nnc(-c2ccccc2F)n1,-0.28% (inactive)
8,Cc1ccc(C(=O)C2CCN(CC(=O)NCCC(C)C)CC2)cc1,1.04% (inactive)
9,Cc1cc(NS(=O)(=O)c2ccc(NC(=O)CSc3nnc(SCc4ccc(F)cc4)s3)cc2)nc(C)n1,-0.24% (inactive)
10,CCCN(CCC)C(=S)Nc1cc(C(=O)OC)ccc1C(=O)OC,0.15% (inactive)
11,Cc1cc([N+](=O)[O-])nn1Cc1ccc(F)cc1,0.68% (inactive)
12,CC(=O)C[C@@H]1OC[C@H](C)N1S(=O)(=O)c1ccc(C)cc1,-0.26% (inactive)
13,O=C(CN1CCCc2ccccc21)NCc1ccc(F)cc1,-0.07% (inactive)
14,COc1ccc(CCC(=O)Nc2ccc(Cl)c(S(=O)(=O)N3CCOCC3)c2)cc1OC,0.18% (inactive)
15,CC(C)(C)C(=O)Nc1cccc(-c2ccc[nH]2)n1,0.15% (inactive)
16,O=C(c1cc(-c2ccco2)nc2ccccc12)N(Cc1nnc(-c2ccc(Cl)cc2)o1)C1CC1,-60.5% (inactive)
17,CN(C)c1ccc(C2Nc3ccccc3C(=O)N2NS(=O)(=O)c2ccccc2)cc1 (centres undefined),4.94% (inactive)
18,Clc1ccc(C(Cn2ccnc2)OCc2ccsc2Cl)c(Cl)c1 (centres undefined),0.44% (inactive)
19,CC(CCN1CCC(C(O)(c2ccccc2)c2ccccc2)CC1)Oc1ccc(Cl)cc1 (centres undefined),-0.05% (inactive)
20,CCCC[C@H]1C2CC(OC(=O)NCc3ccccc3)C(C2)[C@H]2CCCCN21 (some centres undefined),0.07% (inactive)
21,Cc1ccc(CSc2nnc(SCC(=O)NN=Cc3cc(Br)ccc3F)s2)cc1,-0.39% (inactive)
22,CC1(C)Oc2ccc3ccc(=O)oc3c2/C(=C/NCCO)C1=O,0.36% (inactive)
23,COc1cccc(-c2nc3n(n2)C(c2ccccc2Cl)C(C(N)=O)=C(C)N3)c1 (centres undefined),0.67% (inactive)
24,CC(C)(C)C(=O)Nc1ccc(-c2cn3cccnc3n2)cc1,65.9% (active)
